Shown are actives, neighbours in structure and some others; about 6.6% of the full set was active somewhere.
GRIN3A LBD mod: modulates the human NR3A ligand-binding domain. Tm shift relative to glycine control, % at 25 µM. NR3A LBD differential scanning fluorimetry, Tm shift; 0% = protein alone, 100% = glycine-bound protein. 2.5% of 340,000 active;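 active means melting temperature shift of at least 10% of the positive control shift, at one fixed dose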
MPTP inh: blocks calcium-induced mitochondrial swelling; isolated mouse mitochondria, Ca2+ swelling absorbance, 30 min; inhibition, % at 10 µM; 1.4% of 360,000 active;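 active means inhibition of 50% or more, scaled per plate between neutral and stimulator controls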
Beta cell apopt: blocks beta cell apoptosis; INS-1E cytokine-induced death, ATP luminescence, 48 h; percent of positive-control rescue, neutral wells zero; protection from apoptosis, % (test concentration not listed); 0.8% of 300,000 active;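 active means Every replicate reaches about 75%, or at least half do and their mean reaches it too, limit read from the data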;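 further: higher means more ATP so stronger rescue from cytokine killing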
Gli-Sufu block: antagonists of Gli-Sufu signaling; Sufu-KO-LIGHT fibroblasts, Gli luciferase reporter luminescence; inhibition, % at 5 µM; 0.74% of 340,000 active; AID 588413;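 active means inhibition above about 55%, limit read from the data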
Mdm2-MdmX inh: disrupts the human Mdm2-MdmX interaction | O15151+Q00987 | SaOS-2 split-luciferase Mdm2/MdmX complementation, luminescence | inhibition, % at 8 µM | 3% of 330,000 active;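 active means inhibition of at least 50% at 8 µM in the primary screen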
Target sequence (O15151 whole entry, looked up): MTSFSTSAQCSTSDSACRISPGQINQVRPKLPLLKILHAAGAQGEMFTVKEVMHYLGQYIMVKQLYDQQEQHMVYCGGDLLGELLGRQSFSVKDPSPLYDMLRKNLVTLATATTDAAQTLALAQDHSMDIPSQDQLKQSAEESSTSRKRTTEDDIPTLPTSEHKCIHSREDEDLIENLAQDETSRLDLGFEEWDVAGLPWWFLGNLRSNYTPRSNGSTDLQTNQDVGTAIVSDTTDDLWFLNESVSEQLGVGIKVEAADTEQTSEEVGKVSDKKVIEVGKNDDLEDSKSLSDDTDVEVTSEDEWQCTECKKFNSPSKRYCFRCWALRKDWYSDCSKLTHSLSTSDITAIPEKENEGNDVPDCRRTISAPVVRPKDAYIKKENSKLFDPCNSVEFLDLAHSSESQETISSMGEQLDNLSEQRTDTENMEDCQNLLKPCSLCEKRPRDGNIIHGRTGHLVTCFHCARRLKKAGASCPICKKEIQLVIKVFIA
Target sequence (Q00987 whole entry, looked up): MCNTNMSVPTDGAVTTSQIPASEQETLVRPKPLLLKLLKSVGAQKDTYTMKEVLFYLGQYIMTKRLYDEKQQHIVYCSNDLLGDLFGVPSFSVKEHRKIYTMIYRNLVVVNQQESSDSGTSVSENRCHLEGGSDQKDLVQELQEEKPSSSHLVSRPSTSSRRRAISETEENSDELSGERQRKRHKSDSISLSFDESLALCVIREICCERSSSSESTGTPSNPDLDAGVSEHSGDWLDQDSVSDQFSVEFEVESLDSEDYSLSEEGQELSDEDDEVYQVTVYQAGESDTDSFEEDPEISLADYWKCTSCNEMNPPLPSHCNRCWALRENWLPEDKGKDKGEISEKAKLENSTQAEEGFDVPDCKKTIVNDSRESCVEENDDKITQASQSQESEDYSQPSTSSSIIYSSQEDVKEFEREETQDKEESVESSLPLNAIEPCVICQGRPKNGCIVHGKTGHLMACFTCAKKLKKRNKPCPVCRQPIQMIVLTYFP
CSC inhib: blocks cancer stem cells; cancer stem cell-like cells viability, luminescence; inhibition, % at 7.5 µM; 1.1% of 300,000 active; in the data active means inhibition above about 75%; tested in HMLE shEcad cells
Of the large screens only hits and unclear results are named; the others gave an inactive call.

COC(=O)c1ccc(CN2CCC(Oc3cccc(C(=O)N4CCOCC4)c3)CC2)cc1	none
Cc1ccc(NS(=O)(=O)c2cc(NC(=O)c3cc4c(s3)CCCC4)ccc2C)c(C)c1	GRIN3A LBD mod 24.7
O=S(=O)(Nc1ccc(N=Nc2ccc(O)c3ccccc23)cc1)c1ccccc1	CSC inhib 79
CCOc1ccc(-c2nc(N)ncc2Oc2ccccc2Br)c(O)c1	none (no result: CSC inhib)
Cc1ccc(NC(=O)N/C=C/c2ccc(Cl)cc2)cc1	GRIN3A LBD mod 16
O=C1/C(=C/c2ccc(O)c(O)c2)Oc2cc(O)ccc21	GRIN3A LBD mod 15.1 (no result: Beta cell apopt)
Cc1ccc(C)c(NC(=O)CSc2nnc(-c3n[nH]c4ccccc34)o2)c1	none
CCCc1ccc2oc(C(=O)NCc3nnc(C)o3)c(C)c2c1	none (no result: CSC inhib)
COc1cccc(/C=C2\CCC(C3CCCC3)C2=O)c1OC (stereo unspecified)	none (no result: Gli-Sufu block)
Cc1ccc(Cl)cc1NC(=O)C1CC1c1ccccc1 (stereo unspecified)	none (no result: Beta cell apopt, CSC inhib)
Nc1ccc(N2CCN(c3ccc(Cl)c(Cl)c3)CC2)cc1	CSC inhib 92
NNc1nc(-c2ccccc2)cc(-c2ccccc2O)n1	Beta cell apopt 79
Cc1ccc(NC(=O)CCC(=O)c2ccccc2)cc1	none (no result: Beta cell apopt, Mdm2-MdmX inh, CSC inhib)
CCOC(=O)CNC(=O)N1CCCC(C(=O)c2ccccc2SC)C1 (stereo unspecified)	none
CN(C)CCN(C(=O)c1ccc2ccccc2c1)c1nc2c(F)cc(F)cc2s1	none
Clc1ccc(-c2nnc(-c3ccccc3)c(-c3ccccc3)n2)cc1	CSC inhib 85
CC(=NNC(=S)Nc1cccc(Cl)c1)c1ccccn1	Gli-Sufu block 56.8 (no result: Beta cell apopt, Mdm2-MdmX inh, CSC inhib)
CC(C)NC(=O)Nc1cccc2c1O[C@H](CN(C)S(C)(=O)=O)[C@@H](C)CN([C@H](C)CO)C2=O	none (no result: CSC inhib)
CCN(CC(=O)Nc1ccc2c(c1)OCCO2)CC(=O)Nc1ccc(C)c([N+](=O)[O-])c1	none
COc1ccc(-c2nn(-c3ccccc3)cc2/C=N/Nc2cccc(C(=O)O)c2)cc1	none (no result: Beta cell apopt, Mdm2-MdmX inh, CSC inhib)
Cc1noc(C)c1C(=O)OCC(=O)c1c[nH]c2ccccc12	none
Cc1ccc(NC(=O)CN(C)C(=O)Cc2ccc(Cl)c(Cl)c2)cc1	none
COc1cc(C(=O)Oc2ccccc2/C=N/NC(=O)c2ccc(C)cc2)cc(OC)c1OC	Beta cell apopt 102.5
N#CCCCSc1nnc(Cc2ccc3c(c2)OCO3)o1	GRIN3A LBD mod 12
CNc1ccc2ncc(-c3ccccc3NC(C)=O)n2n1	none (no result: GRIN3A LBD mod, Beta cell apopt, Gli-Sufu block, Mdm2-MdmX inh, CSC inhib)
O=C(O)c1ccc(CSc2nc(-c3ccccc3)cc(C(F)(F)F)n2)cc1	none
Cc1ccccc1N1CCN(C2CCCN(C(=O)c3ccc(Cl)s3)C2)CC1 (stereo unspecified)	GRIN3A LBD mod 11 (no result: CSC inhib)
Cc1nc(C)c(C(=O)N/N=C/c2cc(Br)ccc2O)s1	Beta cell apopt 80.5
COC(=O)c1ccc(NC(=O)Nc2ccc3c(c2)OCO3)cc1	GRIN3A LBD mod 23.7
CCc1cccc(C)c1NC(=O)COC(=O)Cc1ccccc1	none (no result: GRIN3A LBD mod, Beta cell apopt, Gli-Sufu block, Mdm2-MdmX inh, CSC inhib)
CN(C(=O)COC(=O)COc1ccc2c(c1)CCC2)c1c(N)n(Cc2ccccc2)c(=O)[nH]c1=O	GRIN3A LBD mod 18
COc1cc2c(=O)n(Cc3ccco3)c(=O)n(CC(=O)c3ccc(Br)cc3)c2cc1OC	GRIN3A LBD mod 14
COc1ccc(/C=N/NC(=O)c2ccc(Cl)cc2)cc1Cn1cc(Cl)cn1	none
O=C(Nc1ccc2oc(=O)ccc2c1)c1ccc(-c2ccc(Cl)cc2)o1	GRIN3A LBD mod 27.1
CC(C)Oc1ccc(C(=O)/C=C2/C(=O)Nc3ccccc32)cc1	CSC inhib 101.5
O=C(Nc1cc([N+](=O)[O-])c2[nH]c(=O)c3ccccc3c2c1)C(F)(F)F	GRIN3A LBD mod 43.7 (no result: Beta cell apopt, Mdm2-MdmX inh, CSC inhib)
O=c1c2cc(N3CCOCC3)ccc2[nH]c(=S)n1Cc1ccc(Cl)cc1	GRIN3A LBD mod 38
Fc1c(F)c(F)c(N/N=C/c2c[nH]c3ccccc23)c(F)c1F	GRIN3A LBD mod 76.0
CC(C)(C)C(=O)Nc1cccc(OC(F)(F)C(F)Cl)c1 (stereo unspecified)	none
Cc1cc(N/N=C/c2ccc(O)cc2O)nc(-c2ccccc2O)n1	GRIN3A LBD mod 35, Beta cell apopt 76, CSC inhib 99 (no result: Mdm2-MdmX inh)
CC12CCC(C(=O)NCc3ccc(Cl)cc3)(OC1=O)C2(C)C (stereo unspecified)	GRIN3A LBD mod 11
COc1ccc(/C=C/c2ccc3c(Br)ccc(O)c3n2)cc1	CSC inhib 89
O=C(NCCc1c[nH]c2ccccc12)c1ccc(Cl)cc1	GRIN3A LBD mod 29.2
CCS(=O)(=O)C(C)(CCl)C(=O)Nc1ccc(C(=O)OC)cc1 (stereo unspecified)	GRIN3A LBD mod 12.5
CCN1CCc2c(sc(NC(=O)Cc3ccccc3)c2C(N)=O)C1	none (no result: CSC inhib)
Cc1ccc(OC(=O)NC2CCS(=O)(=O)C2)cc1C (stereo unspecified)	GRIN3A LBD mod 11
COc1ccc(Cl)cc1-c1nc(-c2ccc(NC(=O)c3cccs3)cc2)no1	GRIN3A LBD mod 35
COc1cc(C=C(c2nc3ccccc3s2)c2nc3ccccc3s2)ccc1O	CSC inhib 94
O=C(c1ccco1)N1CCN(C(=O)c2cc(-c3ccncc3)nc3ccc(Br)cc23)CC1	none
Cc1nnc(N/N=C/C(C)c2ccccc2)[nH]c1=O (stereo unspecified)	none
COc1cc(CNC(C)c2ccccc2)cc(Br)c1OCc1ccccc1 (stereo unspecified)	CSC inhib 112
CC1CN(C(=O)NCc2ccccc2)c2cc(Cl)ccc2O1 (stereo unspecified)	none
C=CCOC(=O)C1=C[C@@H](c2ccc(C(F)(F)F)cc2)[C@H](CCCO)[C@@H](OCC)O1	none
CCN1CCCC1CNC(=O)c1ccc(Sc2ccc(F)cc2)c([N+](=O)[O-])c1 (stereo unspecified)	CSC inhib 79
O=C(NC(=S)Nc1ccccc1O)c1ccc(-c2ccc(Cl)cc2)o1	GRIN3A LBD mod 29
O=C(N/N=C/c1cn(-c2ccccc2)nc1-c1cc2ccccc2o1)c1c[nH]c2ccccc12	GRIN3A LBD mod 19.6
O=C(Nc1ccncc1)C1CCN(S(=O)(=O)c2ccccc2C(F)(F)F)CC1	none (no result: Beta cell apopt)
Cc1nc(-c2cccc(NC(=O)c3cccs3)c2)cs1	none
COCCNC(=O)NC(=O)COC(=O)c1ccc2[nH]c3c(c2c1)CCCC3	none
O=C1NNC(c2ccccc2)=N/C1=C\c1ccco1	none
O=C(c1ccc(Cn2cnnn2)cc1)N1CCCC(Nc2ccc(F)c(F)c2)C1 (stereo unspecified)	none
Cc1ccc(-c2nn3c(C)nnc3c3ccccc23)cc1S(=O)(=O)NCCO	none
Cc1ccc(NC(=O)c2cc(=O)n(Cc3ccccc3)c(=O)[nH]2)cc1C	none
Cc1ccc2nc(/C(C#N)=C/c3ccc(-c4cccc([N+](=O)[O-])c4)o3)[nH]c2c1	GRIN3A LBD mod 13 (no result: Mdm2-MdmX inh)
Cc1ccc(C(=O)O)cc1NC(=O)C1=CSCCO1	GRIN3A LBD mod 21

Screening data as filed in PubChem.
